# PubChem BioAssay AID574 (The Scripps Research Institute Molecular Screening Center, 2007)
# Screen size: about 65,000 compounds; about 450 (0.69%) were called active.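 Rule for the calls: active = activation above a set limit, the screen-wide mean activation plus 3 SD (cut at about 8.5% in these data); inactive = the rest.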 Only a selection was taken, and actives are over-represented in it overall.
# Target: 5-hydroxytryptamine receptor 1E (Homo sapiens) (UniProt P28566)
# Experiment: activation of human serotonin 5HT1E receptor – cell-based, HTS, primary screen (AID 574);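 note: 100% = positive control agonist at 1 µM giving full maximal response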
# Settings: CHO 5-HT1E Ga15 NFAT-bla reporter, FRET; at 6 µM; active compounds read high; 0% DMSO wells, 100% control agonist wells
# 5-hydroxytryptamine receptor 1E (Homo sapiens), sequence (P28566 whole entry, looked up): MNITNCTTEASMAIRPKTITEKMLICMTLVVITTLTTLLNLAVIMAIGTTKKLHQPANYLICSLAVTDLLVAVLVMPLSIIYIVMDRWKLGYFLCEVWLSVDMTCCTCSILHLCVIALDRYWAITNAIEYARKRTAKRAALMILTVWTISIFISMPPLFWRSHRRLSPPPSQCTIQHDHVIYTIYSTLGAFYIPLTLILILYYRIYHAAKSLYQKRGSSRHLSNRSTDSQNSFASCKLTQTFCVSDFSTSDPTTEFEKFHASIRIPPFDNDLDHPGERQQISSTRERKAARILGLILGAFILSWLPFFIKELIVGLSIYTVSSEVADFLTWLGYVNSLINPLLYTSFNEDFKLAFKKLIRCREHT
row,SMILES,activation
1,CC(C)CNC(=O)C1CCCN(S(=O)(=O)c2ccc(-n3cnnn3)cc2)C1 (configuration not stated),-0.3% (inactive)
2,CCc1c(C)sc(NC(=O)OC)c1C(=O)N1CCOCC1,14.2% (active)
3,CC1=C(C(=O)OC2CCCCC2)C(c2cccnc2)n2ncnc2N1 (configuration not stated),-0.4% (inactive)
4,COc1ccc2c(c1)OC(O)(C(F)(F)C(F)F)CC2=O (configuration not stated),12% (active)
5,COc1cccc(OCC(O)CN2CCN(CCO)CC2)c1 (configuration not stated),-0.1% (inactive)
6,O=C(O)CCN1C(=O)CC2(CCCCC2)C1=O,9.8% (active)
7,O=C(c1ccc2c(c1)C(=O)N(c1ccc(Cl)cc1)C2=O)N1CCN(c2ccccn2)CC1,0.4% (inactive)
8,NS(=O)(=O)c1cc2c(cc1Cl)NC(C(Cl)Cl)NS2(=O)=O (configuration not stated),-0.1% (inactive)
9,Cc1oc(-c2cccc(Cl)c2)[n+]([O-])c1C,0.2% (inactive)
10,CCNc1nc(NCC)nc(N(C)n2cnnc2)n1,1.1% (inactive)
11,Cc1ccc(C(=O)NCCNS(=O)(=O)c2ccccc2)cc1,-1.7% (inactive)
12,FC(F)(F)c1cc(-c2cccs2)nc(NCc2ccco2)n1,-1.9% (inactive)
13,Cc1ccc(N(C(=O)CC2NC(=O)NC2=O)C2(C(=O)NC3CCCC3)CCCCC2)cc1 (configuration not stated),-0.5% (inactive)
14,CC1Cc2ccccc2N1C(=O)Cn1cnc2ccccc2c1=O (configuration not stated),-0.8% (inactive)
15,CCC1CCCCN1CCNS(=O)(=O)c1ccc2c(c1)CCN2C(C)=O (configuration not stated),-0.3% (inactive)
16,C[C@@H](Nc1nc(-c2ccccc2)nc2c1oc1ccccc12)C(=O)O,-0.7% (inactive)
17,COc1ccccc1CNC(=O)Cn1cc2c(n1)CCCC2,-0.6% (inactive)
18,COCCCN1C(=O)c2ccc(C(=O)Nc3ccc(OC)cc3OC)cc2C1=O,-0.6% (inactive)
19,CN1CCN(CCCNC(=O)c2cc3c(=O)oc4ccccc4c3s2)CC1,14.9% (active)
20,Cc1cccc(N2CCN(Cc3c(C)n(C)n(-c4ccccc4)c3=O)CC2)c1C,41.4% (active)
21,CCCc1nnc(NC(=O)c2cc(OC)cc(OC)c2)s1,0.7% (inactive)

row,SMILES,activation
1,O=C(CCS(=O)(=O)Cc1ccccc1F)NCCCN1CCCCC1,-1.2% (inactive)
2,Cc1cc(=O)cc(C)[nH]1,33.2% (active)
3,COC(=O)c1ccc(NC(=O)c2ccco2)cc1,0.1% (inactive)
4,COc1cccc(OCCOc2cccc(/C=N/n3cnnc3)c2)c1,-0.3% (inactive)
5,CCOc1cc(NC(=O)c2ccco2)c(OCC)cc1NC(=O)COc1ccccc1,9.5% (active)
6,O=c1nc2s/c(=C\c3ccco3)c(=O)n2nc1Cc1ccccc1,17.9% (active)
7,Cc1cccc2c1N(CC(=O)OC(C)C)C(=O)C2=O,0.3% (inactive)
8,CCOc1ccccc1/C=c1\sc2nc(-c3ccco3)nn2c1=O,0.9% (inactive)
9,O=C(O)CN(Cc1ccco1)S(=O)(=O)c1ccc(F)cc1,0% (inactive)
10,CCC(=O)Nc1nc(OC)cc(OC)n1,-0.6% (inactive)
11,CCOc1c(OC)cc(C2C(C#N)=C(N)Oc3n[nH]c(-c4ccncc4)c32)cc1OC (configuration not stated),0.7% (inactive)
12,Cc1nc2ccccc2c2oc(C(=O)NCCCN3CCC(C)CC3)cc12,-0.7% (inactive)
13,Cc1ccccc1NC(=O)c1cnn(-c2ccccc2)c1NC(=O)c1ccco1,0.5% (inactive)
14,CCn1c(=O)cc(OCC(=O)NCCCN2CCN(c3cccc(Cl)c3)CC2)c2ccccc21,7.6% (inactive)
15,Cc1cc(C)c(C)c(S(=O)(=O)Nc2ccc(O)cc2)c1C,-0.5% (inactive)
16,CCOC(=O)CSc1nnc(CNC(=O)Cc2ccccc2)n1-c1ccccc1OC,-0.7% (inactive)
17,CC(=O)Nc1cccc(Oc2cc(C#N)c(C#N)cc2N2CCOCC2)c1,-0.6% (inactive)
18,COc1cccc(OC)c1C(=O)Nc1nnc(C(C)C)s1,-0.1% (inactive)
19,CCN(Cc1ccccc1)C(=O)CSc1nc(C)cc2c1C(=O)OC2,-0.3% (inactive)
20,O=C(O)C1CCN1C1CCCCC1 (configuration not stated),-0.7% (inactive)
21,Cn1c(=O)cc(SCC(=O)N2CCCC2)c2cc(Cl)ccc21,-0.2% (inactive)

row,SMILES,activation
1,CCOC(=O)c1sc(N(Cc2ccccc2)C(=O)CN2C(=O)CN(C)C2=O)nc1C,0.8% (inactive)
2,Clc1ccc(C=NC23CN4CN(CN(C4)C2)C3)cc1,-0.1% (inactive)
3,CSc1nc2ccc(S(=O)(=O)N3CCc4ccccc43)cc2s1,0.9% (inactive)
4,CCn1c(=N)c(S(=O)(=O)c2ccc(F)cc2)cc2c(=O)n3ccccc3nc21,4.4% (inactive)
5,CC1(C)C/C(=C(/C#N)C(N)=O)CCO1,-0.1% (inactive)
6,Cc1nnc(SCC(=O)N2CCc3ccccc32)n1-c1ccccc1,-0.4% (inactive)
7,CCCCN(C)C(=O)c1ccc2c(c1)N(CC)C(=O)c1ccccc1S2(=O)=O,-1.1% (inactive)
8,CCN1C(=O)CS/C1=N\c1nccs1,-0.1% (inactive)
9,CC(c1ccccc1)n1c(NCCCn2ccnc2)nc2c1c(=O)[nH]c(=O)n2C (configuration not stated),-0.6% (inactive)
10,O=C(Nc1nnc(-c2ccc(Cl)cc2)o1)c1ccccc1Br,-0.9% (inactive)
11,CC(=O)N1CCN(c2cccc(C)c2C)CC1,0.3% (inactive)
12,Cc1c2cnn(-c3ccccc3)c(=O)c2c(C)n1CCCC(=O)N1CCN(C)CC1,1% (inactive)
13,CC1(C)CN=C(N2CCN(c3ncnc4sc5c(c34)CCCC5)CC2)S1,-0.6% (inactive)
14,O=C(Nc1ccccc1)N(Cc1cccnc1)Cc1ccco1,10.7% (active)
15,CCCOc1ccccc1C(=O)NCCCC(=O)O,0% (inactive)
16,CCOc1ccc(-n2c(SC(C)C(=O)OC)nc3c(c2=O)SCC3)cc1 (configuration not stated),0.4% (inactive)
17,Cn1c(=O)cc(OCCCC(=O)N2CCN(Cc3ccc4c(c3)OCO4)CC2)c2ccccc21,0.8% (inactive)
18,Cc1ccc2nc(-c3ccc(SCC(=O)Nc4cc(C)on4)nc3)[nH]c2c1,-0.4% (inactive)
19,Cc1ccc(C(C(=O)NCc2ccco2)N(CC2CCCO2)C(=O)Cn2nnc3ccccc32)cc1 (configuration not stated),0.3% (inactive)
20,Cc1ccc(C(=O)COc2cccc(NC(=O)c3ccco3)c2)cc1,0.2% (inactive)
